PubChem BioAssay (NCATS)
“And” between values parts separate entries of the source, which are not always exact repeats. Identical values can stand only once. Inconclusive results are not listed. The source made the active and inactive calls. Unless noted, calls come from the whole dose curve; as a rule, active = well fitted curve in the direction sought with a large enough effect; inconclusive = small, poorly fitted or top-dose-only effect, or another doubt; inactive = no such curve, though single readings can be large; an effect the other way counts as inactive or inconclusive.

What was measured:
[1] = molecular target: Cellular tumor antigen p53 (Homo sapiens) (UniProt P04637); assay: Primary qHTS for small molecule compounds that upregulate eGFP-tagged delta133p53alpha (in N-terminal) cells. (AID 2060322); conditions: NCI-H358 eGFP-delta133p53alpha fluorescence, 24 h; activation: hits give high values;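 note: cells pre-induced with doxycycline then dosed without doxycycline; series mostly up to about 56 µM; 0% = DMSO vehicle and 100% = reference activator; nearly all actives have a fitted effect of over 75% in size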
Procedure, shortened: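 NCI-H358 cells pre-induced 24 h with 10 ng/ml doxycycline for eGFP-delta133p53alpha, plated dox-free and exposed 24 h at 37C to titrated compounds. Fixed, Hoechst-stained; gated GFP peak intensity by laser scanning cytometry, normalized to DMSO (0%) and 57.5 uM 5-azacytidine (100%).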

[2] = molecular target: Cellular tumor antigen p53 (Homo sapiens) (UniProt P04637); assay: Primary qHTS for small molecule compounds that upregulate eGFP-tagged delta133p53alpha (in C-terminal) cells. (AID 2060324);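 note: 0% = DMSO wells and 100% = 57.5 µM 5-azacytidine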
Procedure, shortened: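 Concentration-response screen: compounds titrated onto pre-induced NCI-H358 D133p53a-eGFP cells, incubated one day, fixed with 3.5% PFA. Per-cell GFP peak intensity was gated, then normalized against intraplate controls.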

[3] = molecular target: Aldehyde dehydrogenase, mitochondrial (Homo sapiens) (UniProt P05091); assay: qHTS for Inhibitors of the Aldehyde Dehydrogenase Family (ALDH2) Validation screens (AID 2061302; active = well fitted inhibition curve with a large enough effect; title and protocol of this record describe different tests;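 note: plate controls were DMSO vehicle for no effect and maximal DPI positive control response for full effect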)
[4] = molecular target: Aldehyde dehydrogenase, mitochondrial (Homo sapiens) (UniProt P05091); assay: qHTS for Inhibitors of the Aldehyde Dehydrogenase Family (ALDH2) Confirmatory screens (AID 2061303; active = well fitted inhibition curve with a large enough effect; title and protocol of this record describe different tests; note: % is set by controls: 0 for no effect and ±100 for the full control effect; nearly all actives have a fitted effect of over 45% in size)
[5] = qHTS for Inhibitors of the Aldehyde Dehydrogenase Family (ALDH1A2, ALDH1A3, ALDH2, ALDH3A1) (AID 2061307); note: % is set by controls: 0 for no effect and ±100 for the full control effect; nearly all actives have a fitted effect of over 50% in size
[6] = molecular target: Aldehyde dehydrogenase, mitochondrial (Homo sapiens) (UniProt P05091); assay: qHTS for Inhibitors of the Aldehyde Dehydrogenase Family (ALDH2) Primary screen (AID 2061308);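 note: plate controls were vehicle for no effect and reference inhibitor for full effect; nearly all actives have a fitted effect of over 55% in size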
[7] = molecular target: Retinaldehyde dehydrogenase 3 (Homo sapiens) (UniProt P47895); assay: qHTS for Inhibitors of the Aldehyde Dehydrogenase Family (ALDH1A3) Confirmatory screens (AID 2061311); note: % is set by controls: 0 for no effect and ±100 for the full control effect; nearly all actives have a fitted effect of over 60% in size
[8] = molecular target: Retinaldehyde dehydrogenase 3 (Homo sapiens) (UniProt P47895); assay: qHTS for Inhibitors of the Aldehyde Dehydrogenase Family (ALDH1A3) Validation screen (AID 2061312); note: % is set by controls: 0 for no effect and ±100 for the full control effect; nearly all actives have a fitted effect of over 45% in size
[9] = molecular target: Retinal dehydrogenase 2 (Homo sapiens) (UniProt O94788); assay: qHTS for Inhibitors of the Aldehyde Dehydrogenase Family (ALDH1A2) Confirmation screens (AID 2061314); note: % is set by controls: 0 for no effect and ±100 for the full control effect; nearly all actives have a fitted effect of over 65% in size
[10] = molecular target: Retinaldehyde dehydrogenase 3 (Homo sapiens) (UniProt P47895); assay: qHTS for Inhibitors of the Aldehyde Dehydrogenase Family (ALDH1A3) Primary screen (AID 2061315);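 note: plate controls were DMSO vehicle for no effect and reference inhibitor for full effect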
[11] = molecular target: Aldehyde dehydrogenase 1A1 (Homo sapiens) (UniProt P00352); assay: qHTS for Inhibitors of the Aldehyde Dehydrogenase Family (ALDH1A1) Confirmatory screens (AID 2061316); note: nearly all actives have a fitted effect of over 65% in size

Cellular tumor antigen p53 (Homo sapiens), sequence (P04637 whole entry, looked up): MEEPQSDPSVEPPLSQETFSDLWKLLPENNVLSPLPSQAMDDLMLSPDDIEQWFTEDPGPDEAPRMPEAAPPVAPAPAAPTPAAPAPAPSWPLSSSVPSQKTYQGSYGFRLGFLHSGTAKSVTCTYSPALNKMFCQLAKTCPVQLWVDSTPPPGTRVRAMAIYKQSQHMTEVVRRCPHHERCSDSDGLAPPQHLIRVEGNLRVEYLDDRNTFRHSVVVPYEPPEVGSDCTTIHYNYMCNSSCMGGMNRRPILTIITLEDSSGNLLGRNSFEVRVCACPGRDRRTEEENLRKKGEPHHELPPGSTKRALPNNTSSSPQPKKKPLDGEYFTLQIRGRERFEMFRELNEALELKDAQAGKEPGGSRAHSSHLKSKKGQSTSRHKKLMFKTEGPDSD

Oc1cc2c(cc1O)C(c1ccccc1)CNCC2 (stereo unspecified)
inactive: activation [1] 5.86% | Potency [2] | Potency [3]

Nc1c(S(=O)(=O)O)cc(Nc2ccc(Nc3nc(Cl)nc(Nc4ccc(S(=O)(=O)O)cc4)n3)c(S(=O)(=O)O)c2)c2c1C(=O)c1ccccc1C2=O
inactive: activation [1] -2.44% | Potency [2] | Potency [3]

C#CCN(C)Cc1ccccc1
inactive: activation [1] 2.82% and -8.29% | Potency [2] | Potency [3]

NC(Cc1ccc(Cl)cc1)C(=O)O (stereo unspecified)
inactive: activation [1] -15.1% and -12.2% | Potency [2] | Potency [3]

CNCCNS(=O)(=O)c1cccc2cnccc12
inactive: activation [1] -55.4% | Potency [2] | Potency [3]

CC(=O)NCCc1c[nH]c2ccc(O)cc12
inactive: activation [1] 10.8% | Potency [2] | Potency [3]

O=c1[nH]c(=O)c2nc3ccccc3nc2[nH]1
inactive: activation [1] -4.5% | Potency [2] | Potency [3]

Nc1ncnc2c1ncn2[C@@H]1O[C@H](COP(=O)(O)OP(=O)(O)OP(=O)(O)OP(=O)(O)OC[C@@H]2O[C@H](n3cnc4c(N)ncnc43)[C@@H](O)[C@H]2O)[C@@H](O)[C@H]1O
inactive: activation [1] -42.2% | Potency [2] | Potency [3]

CNc1cc(NS(=O)(=O)c2ccc(N)cc2)nc(NC)n1
inactive: activation [1] -5.43% | Potency [2] | Potency [3]

Cc1cc2c(cc1Cl)N(C(=O)Nc1ccnc3ccccc13)CC2
inactive: activation [1] 4.1% | Potency [2] | Potency [3]

Cc1cc(N)c2ccccc2[n+]1CCCCCCCCCC[n+]1c(C)cc(N)c2ccccc21
inactive: activation [1] 10% | Potency [2] | Potency [3] | Potency [4] | Potency [5] | Potency [6] | Potency [7] | Potency [8] | Potency [9] | Potency [10] | Potency [11]
